# Experimental data: the supplement of paper PMC12282887
# ± gives the standard deviation of the averaged measurements.
# Key:
# Assay in all cases: promoter activity interaction Z-score (Lux/OD deviation from empty-vector control); higher = stronger promoter induction by the compound
# [1] = tested on: E. coli BW25113 marRABp lux reporter; details: 5 µg/ml
# Procedure, shortened: (§1)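 E. coli BW25113 (wild type or marA, soxS or rob deletion) carrying low-copy luxCDABE promoter reporters grew in 40 µl LB Lennox in 384-well plates at 37°C. Each compound was tested at four 1:2 dilutions in biological duplicates. OD600 and luminescence were read every 30 min for 12 h. Areas were taken over 0–8 h (wild type) or 1–9 h (mutants), and wells below 10% of median growth area were removed. The score is the Z-transformed residual of growth-normalised luminescence fitted against the empty-vector control.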
# [2] = tested on: E. coli BW25113 micFp lux reporter
# Procedure, shortened: as §1
# [3] = tested on: E. coli BW25113 ompFp lux reporter
# Procedure, shortened: as §1
# [4] = tested on: E. coli BW25113 robp lux reporter
# Procedure, shortened: as §1
# [5] = tested on: E. coli BW25113 soxSp lux reporter
# Procedure, shortened: as §1
# [6] = tested on: E. coli BW25113 tolCp lux reporter
# Procedure, shortened: as §1
# [7] = 0.62 µg/ml, genetic background: wild type
# [8] = 0.62 µg/ml, genetic background: ΔmarA
# [9] = 0.62 µg/ml, genetic background: Δrob
# [10] = 0.62 µg/ml, genetic background: ΔsoxS
# [11] = 1.2 µg/ml, genetic background: wild type
# [12] = 1.2 µg/ml, genetic background: ΔmarA
# [13] = 1.2 µg/ml, genetic background: Δrob
# [14] = 1.2 µg/ml, genetic background: ΔsoxS
# [15] = 2.5 µg/ml, genetic background: wild type
# [16] = 2.5 µg/ml, genetic background: ΔmarA
# [17] = 2.5 µg/ml, genetic background: Δrob
# [18] = 2.5 µg/ml, genetic background: ΔsoxS
# [19] = 5 µg/ml, genetic background: wild type
# [20] = 5 µg/ml, genetic background: ΔmarA
# [21] = 5 µg/ml, genetic background: Δrob
# [22] = 5 µg/ml, genetic background: ΔsoxS
smiles,measurement,setting,value
CN[C@@H]1[C@H](O)[C@H](NC)[C@H]2O[C@@]3(O)C(=O)C[C@@H](C)O[C@H]3O[C@@H]2[C@H]1O [Spectinomycin],promoter activity interaction Z-score,[1]; genetic background: Δrob,0.305 ± 0.34
same,promoter activity interaction Z-score,[1]; genetic background: ΔsoxS,0.00851 ± 0.23
same,promoter activity interaction Z-score,[2]; [7],0.0396 ± 0.21
same,promoter activity interaction Z-score,[2]; [8],0.0233 ± 0.13
same,promoter activity interaction Z-score,[2]; [9],0.0237 ± 0.29
same,promoter activity interaction Z-score,[2]; [10],-0.0535 ± 0.0022
same,promoter activity interaction Z-score,[2]; [11],0.102 ± 0.093
same,promoter activity interaction Z-score,[2]; [12],-0.0481 ± 0.051
same,promoter activity interaction Z-score,[2]; [13],-0.00303 ± 0.08
same,promoter activity interaction Z-score,[2]; [14],0.208 ± 0.053
same,promoter activity interaction Z-score,[2]; [15],0.0906 ± 0.13
same,promoter activity interaction Z-score,[2]; [16],0.0124 ± 0.13
same,promoter activity interaction Z-score,[2]; [17],-0.193 ± 0.016
same,promoter activity interaction Z-score,[2]; [18],0.131 ± 0.081
same,promoter activity interaction Z-score,[2]; [19],0.33 ± 0.19
same,promoter activity interaction Z-score,[2]; [20],-0.0142 ± 0.091
same,promoter activity interaction Z-score,[2]; [21],-0.115 ± 0.2
same,promoter activity interaction Z-score,[2]; [22],0.467 ± 0.33
same,promoter activity interaction Z-score,[3]; [7],0.543 ± 0.52
same,promoter activity interaction Z-score,[3]; [8],0.58 ± 0.32
same,promoter activity interaction Z-score,[3]; [9],0.8 ± 0.87
same,promoter activity interaction Z-score,[3]; [10],0.0444 ± 0.43
same,promoter activity interaction Z-score,[3]; [11],0.46 ± 0.84
same,promoter activity interaction Z-score,[3]; [12],0.92 ± 1.9
same,promoter activity interaction Z-score,[3]; [13],1.39 ± 1.6
same,promoter activity interaction Z-score,[3]; [14],0.446 ± 0.44
same,promoter activity interaction Z-score,[3]; [15],0.634 ± 0.23
same,promoter activity interaction Z-score,[3]; [16],0.0667 ± 0.36
same,promoter activity interaction Z-score,[3]; [17],0.00624 ± 0.23
same,promoter activity interaction Z-score,[3]; [18],0.0301 ± 0.019
same,promoter activity interaction Z-score,[3]; [19],1.76 ± 0.4
same,promoter activity interaction Z-score,[3]; [20],3.2 ± 2
same,promoter activity interaction Z-score,[3]; [21],1.79 ± 0.59
same,promoter activity interaction Z-score,[3]; [22],1.52 ± 0.2
same,promoter activity interaction Z-score,[4]; [7],0.57 ± 0.013
same,promoter activity interaction Z-score,[4]; [8],0.679 ± 0.25
same,promoter activity interaction Z-score,[4]; [9],0.28 ± 0.54
same,promoter activity interaction Z-score,[4]; [10],0.0239 ± 0.071
same,promoter activity interaction Z-score,[4]; [11],1.23 ± 0.055
same,promoter activity interaction Z-score,[4]; [12],1.12 ± 1
same,promoter activity interaction Z-score,[4]; [13],0.344 ± 1.1
same,promoter activity interaction Z-score,[4]; [14],0.459 ± 0.35
same,promoter activity interaction Z-score,[4]; [15],1.05 ± 0.45
same,promoter activity interaction Z-score,[4]; [16],-0.18 ± 0.022
same,promoter activity interaction Z-score,[4]; [17],-0.207 ± 0.35
same,promoter activity interaction Z-score,[4]; [18],-0.519 ± 0.17
same,promoter activity interaction Z-score,[4]; [19],1.2 ± 0.5
same,promoter activity interaction Z-score,[4]; [20],1.72 ± 1.6
same,promoter activity interaction Z-score,[4]; [21],0.387 ± 0.033
same,promoter activity interaction Z-score,[4]; [22],0.464 ± 0.086
same,promoter activity interaction Z-score,[5]; [7],-0.101 ± 0.17
same,promoter activity interaction Z-score,[5]; [8],-0.203 ± 0.0084
same,promoter activity interaction Z-score,[5]; [9],-0.117 ± 0.15
same,promoter activity interaction Z-score,[5]; [10],-0.425 ± 0.2
same,promoter activity interaction Z-score,[5]; [11],-0.0613 ± 0.16
same,promoter activity interaction Z-score,[5]; [12],-0.366 ± 0.011
same,promoter activity interaction Z-score,[5]; [13],-0.175 ± 0.039
same,promoter activity interaction Z-score,[5]; [14],-0.141 ± 0.26
same,promoter activity interaction Z-score,[5]; [15],-0.0221 ± 0.0045
same,promoter activity interaction Z-score,[5]; [16],-0.26 ± 0.096
same,promoter activity interaction Z-score,[5]; [17],-0.323 ± 0.11
same,promoter activity interaction Z-score,[5]; [18],-0.283 ± 0.26
same,promoter activity interaction Z-score,[5]; [19],0.172 ± 0.16
same,promoter activity interaction Z-score,[5]; [20],-0.231 ± 0.12
same,promoter activity interaction Z-score,[5]; [21],-0.25 ± 0.12
same,promoter activity interaction Z-score,[5]; [22],-0.213 ± 0.14
same,promoter activity interaction Z-score,[6]; [7],0.361 ± 0.53
same,promoter activity interaction Z-score,[6]; [8],0.711 ± 0.34
same,promoter activity interaction Z-score,[6]; [9],0.221 ± 0.16
same,promoter activity interaction Z-score,[6]; [10],-0.376 ± 0.49
same,promoter activity interaction Z-score,[6]; [11],-0.382 ± 0.52
same,promoter activity interaction Z-score,[6]; [12],-0.763 ± 0.28
same,promoter activity interaction Z-score,[6]; [13],-0.313 ± 0.84
same,promoter activity interaction Z-score,[6]; [14],0.357 ± 0.55
same,promoter activity interaction Z-score,[6]; [15],-0.207 ± 0.26
same,promoter activity interaction Z-score,[6]; [16],-0.0988 ± 1.2
same,promoter activity interaction Z-score,[6]; [17],-0.56 ± 0.75
same,promoter activity interaction Z-score,[6]; [18],0.223 ± 0.16
same,promoter activity interaction Z-score,[6]; [19],0.269 ± 0.23
same,promoter activity interaction Z-score,[6]; [20],-0.244 ± 0.4
same,promoter activity interaction Z-score,[6]; [21],-0.307 ± 0.99
same,promoter activity interaction Z-score,[6]; [22],0.299 ± 0.054
